Reference: PubChem BioAssay AID651610 (Broad Institute, 2012)
Out of some 360,000 compounds screened, about 3,900 (1.1%) were called active.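 How the source made its calls: active means mean replicate inhibition score of at least 50 and every replicate individually at or above 50; inconclusive means only one of the two criteria met; inactive means mean below 50 and not all replicates reaching 50.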 This excerpt belongs to a sample that is enriched for actives.

Test: inhibitors of HIV-1 Env-driven cell-cell fusion, primary screen, HeLa-JRFL effector, CEM21 target cells, luciferase (AID 651610);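 further: 0% = plate neutral controls and 100% = maraviroc near 300 nM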
Conditions: hits give high values; at 16.7 µM unless noted

inhibition, active:
Cn1c(=O)c2c(nc(NCCc3ccccc3)n2Cc2ccccc2)n(C)c1=O 86.6% [at 12.3 µM]
COc1ccc(NS(=O)(=O)c2ccc(NC(C)=O)cc2)cc1OC 62.4% [at 12.3 µM]
O=C1c2cccnc2C(Nc2ccc(S(=O)(=O)N3CCCCCC3)cc2)N1Cc1ccccc1 (stereo not drawn) 75.5% [at 12.3 µM]
Cc1ccc(S(=O)(=O)Nc2ccc3ncccc3c2)cc1 60.8% [at 12.3 µM]
C[C@H]1CN([C@@H](C)CO)C(=O)c2ccccc2-c2ccccc2CO[C@H]1CN(C)S(=O)(=O)c1cccc(C#N)c1 56.8%
C[C@@H]1CCCCO[C@H](CN(C)C)[C@H](C)CN([C@@H](C)CO)C(=O)c2cc(NS(=O)(=O)c3cn(C)cn3)ccc2O1 57.7%
C[C@@H]1CN([C@@H](C)CO)C(=O)Cc2cc(NC(=O)Nc3ccccc3)ccc2O[C@@H]1CN(C)S(=O)(=O)c1ccc(F)cc1 56.4%
COc1ccc(NC(=O)Nc2ccc3c(c2)C(=O)N([C@H](C)CO)C[C@H](C)[C@H](CN(C)S(=O)(=O)c2ccc(OC)cc2)O3)cc1 59.4%
COc1ccccc1S(=O)(=O)Nc1ccc2c(c1)C(=O)N(C)C[C@@H](OC)[C@@H](C)CN[C@@H](C)CO2 61.2%
COc1ccc2c3c([nH]c2c1)[C@@H](CO)N(C(=O)Nc1cccc(F)c1)CC31CCN(S(=O)(=O)c2ccccc2)CC1 80.9%
C[C@H]1CN([C@@H](C)CO)C(=O)Cc2cc(NC(=O)NC3CCCCC3)ccc2O[C@H]1CN(C)S(=O)(=O)c1cccs1 56.2%
CO[C@@H]1CN(C)C(=O)c2cc(NS(=O)(=O)c3ccc(C)cc3)ccc2OC[C@H](C)N(C(=O)NC(C)C)C[C@@H]1C 64.3%

inhibition, inactive:
CO[C@H]1CN(C)C(=O)c2cc(NC(=O)C3CC3)ccc2OC[C@@H](C)N(CCc2ccccc2)C[C@H]1C -0.128%
CCn1c(SCC(=O)NC2CCCC2)nnc1-c1ccoc1C -2.28% [at 12.3 µM]
COC(=O)[C@]1(Cc2ccccc2)N[C@H](CN(C)S(=O)(=O)c2ccc(OC(F)(F)F)cc2)[C@@H]2C(=O)N(Cc3ccccc3)C(=O)[C@@H]21 48.1% [at 12.3 µM]
C[C@@H]1CCCCO[C@H](CN(C)C(=O)Nc2ccccc2)[C@H](C)CN([C@@H](C)CO)C(=O)c2cc(N(C)C)ccc2O1 -23.9%
COc1ccc(CNc2nccs2)cc1 -9.44% [at 12.3 µM]
Cc1ccc(NC(=O)NNC(=O)c2sccc2-n2cccc2)cc1 -3.39% [at 12.3 µM]
Cc1noc(C)c1C(=O)N(C)C[C@H]1OCc2ccccc2-c2c(n(C)c3ccccc23)C(=O)N([C@@H](C)CO)C[C@H]1C -3.54%
Cc1ccc(S(=O)(=O)Nc2ccc3c(c2)C(=O)N([C@H](C)CO)C[C@H](C)[C@H](CN(C)S(=O)(=O)c2ccc(F)cc2)OCCCC[C@@H](C)O3)cc1 -11.1%
C[C@@H]1CN([C@@H](C)CO)C(=O)c2c(c3ccccc3n2C)-c2ccccc2CO[C@@H]1CN(C)S(=O)(=O)CC(F)(F)F -10.3%
C[C@H]1CN([C@@H](C)CO)C(=O)c2ccccc2-c2ccccc2CO[C@@H]1CN(C)S(=O)(=O)c1ccc(C(F)(F)F)cc1 22.4%
O=C1NC(c2ccccc2)Oc2ccccc21 (stereo not drawn) -8.85% [at 12.3 µM]
CN(Cc1ccc(F)cc1)C(=O)CN1C(=O)c2ccccc2S1(=O)=O -26% [at 12.3 µM]
Cc1nc(Nc2ccc(S(=O)(=O)N3CCCC3)cc2)c2nnn(Cc3ccccc3)c2n1 11.3% [at 12.3 µM]
CC1CN(Cc2nc3c(c(=O)n(C)c(=O)n3C)n2Cc2cccc(Cl)c2)CC(C)O1 (stereo not drawn) 7.96% [at 12.3 µM]
O=C(Nc1ccc(C(F)(F)F)cc1)N[C@@H]1CC[C@@H](CCNC(=O)c2ccccc2F)O[C@H]1CO -1.09%
C[C@@H]1CN([C@H](C)CO)C(=O)Cc2cc(NS(=O)(=O)c3ccc(Cl)cc3)ccc2O[C@H]1CN(C)S(=O)(=O)c1cccs1 -4.91%
C[C@@H](O)C#Cc1cnc2c(c1)C(=O)N([C@@H](C)CO)C[C@H](C)[C@H](CN(C)C(=O)c1ccccc1F)O2 5.54%
COc1ccc(CN(C)C[C@@H]2OCCCC[C@@H](C)Oc3ccc(NC(=O)Nc4ccc(OC)cc4)cc3C(=O)N([C@@H](C)CO)C[C@@H]2C)cc1 -18.5%
COc1cccc(NC(=O)N[C@@H]2CC[C@H](CC(=O)Nc3ccccc3)O[C@@H]2CO)c1 -24.4%
Cc1ccc(S(=O)(=O)Nc2cccc3c2O[C@@H](CN(C)C(=O)Nc2ccccc2)[C@H](C)CN([C@@H](C)CO)C3=O)cc1 8.55%
CCCN1C[C@@H](C)[C@@H](OC)CN(C)C(=O)c2ccc(NC(=O)Nc3cccc(F)c3)cc2OC[C@@H]1C -6.04%
Cc1noc(C)c1NC(=O)Nc1cccc2c1O[C@@H](CN(C)CC1CCCCC1)[C@H](C)CN([C@@H](C)CO)C2=O -120%
C[C@@H]1CN([C@@H](C)CO)C(=O)c2cc(NC(=O)C3CCCCC3)ccc2O[C@@H](C)CCCCO[C@H]1CN(C)C(=O)Nc1ccc2c(c1)OCO2 -19.1%
Cc1noc(C)c1NC(=O)N[C@H]1CC[C@H](CC(=O)N2CCCCC2)O[C@@H]1CO 4.43%
C[C@@H]1CCCCO[C@@H](CN(C)S(=O)(=O)c2cn(C)cn2)[C@@H](C)CN([C@H](C)CO)C(=O)c2cc(NC(=O)c3ccncc3)ccc2O1 26.2%
CC(C)NC(=O)N(C)C[C@H]1Oc2ccc(NS(=O)(=O)c3cn(C)cn3)cc2CC(=O)N([C@@H](C)CO)C[C@H]1C -7.65%
O=C(C[C@H]1CC[C@H]2[C@@H](COC[C@H](O)CN2CCC(F)(F)F)O1)N1CCC(Cc2ccccc2)CC1 32.1%
C[C@@H]1CCCCO[C@H](CN(C)S(=O)(=O)c2cn(C)cn2)[C@H](C)CN([C@@H](C)CO)C(=O)c2cc(NC(=O)Nc3ccc(C(F)(F)F)cc3)ccc2O1 -4.59%
C[C@@H]1CN([C@H](C)CO)C(=O)c2c(c3ccccc3n2C)-c2ccccc2CO[C@H]1CN(C)S(=O)(=O)c1ccccc1F 6.3%
CC(C)NC(=O)N(C)C[C@H]1Oc2ncc(-c3cccc(C#N)c3)cc2C(=O)N([C@@H](C)CO)C[C@H]1C 8.57%
C[C@H]1CN([C@@H](C)CO)C(=O)c2cc(NC(=O)Nc3cccc4ccccc34)ccc2O[C@@H]1CN(C)C 3.97%
O=C(C[C@H]1C[C@@H]2c3cc(NC(=O)C4CCC4)ccc3O[C@@H]2[C@H](CO)O1)NCCN1CCCCC1 16.8%
COc1ccccc1-c1ccc2c(c1)O[C@@H](CN(C)C(=O)Nc1ccccc1)[C@H](C)CN([C@@H](C)CO)S2(=O)=O -37.6%
COc1ccccc1CNC(=O)C[C@H]1C[C@@H]2c3cc(NC(=O)c4ccc5c(c4)OCO5)ccc3O[C@@H]2[C@H](CO)O1 4.06%
C[C@@H]1CN([C@@H](C)CO)C(=O)c2cc(C#CCc3ccccc3)cnc2O[C@@H]1CN(C)C(=O)C1CCOCC1 6.96%
C[C@@H]1CN([C@H](C)CO)C(=O)c2cccc(N(C)C)c2O[C@H]1CN(C)S(=O)(=O)c1cn(C)cn1 -2.57%
O=C(NC[C@H]1CC[C@@H]2[C@@H](CN2S(=O)(=O)c2ccccc2F)O1)C1CCCCC1 5.54%
C[C@@H]1CCCCO[C@H](CN(C)Cc2ccc(Cl)c(Cl)c2)[C@H](C)CN([C@@H](C)CO)C(=O)c2cc(NC(=O)CCC(F)(F)F)ccc2O1 -44.8%
C/C=C/c1cnc2c(c1)C(=O)N([C@@H](C)CO)C[C@@H](C)[C@H](CN(C)C(=O)c1cnccn1)O2 4.56%
C[C@H]1CN([C@@H](C)CO)C(=O)CCCn2nncc2CO[C@H]1CN(C)Cc1ccccc1 -11.7%
O=C(C[C@@H]1CC[C@H](NC(=O)Nc2cc(F)ccc2F)[C@H](CO)O1)NCc1ccncn1 1.2%
CCC(=O)N1C[C@H](C)[C@H](OC)CN(C)C(=O)c2cc(NC(=O)Nc3cccc(F)c3)ccc2OC[C@@H]1C -5.04%
COc1cccc(S(=O)(=O)Nc2ccc3c(c2)C(=O)N(C)C[C@@H](OC)[C@@H](C)CN[C@@H](C)CO3)c1 3.22%
CO[C@@H]1CN(C)C(=O)c2cc(NC(C)=O)ccc2OC[C@H](C)N(C(=O)CC2CC2)C[C@@H]1C -18.3%
C[C@H](CO)N1C[C@H](C)[C@H](CN(C)C(=O)NC2CCCCC2)OCCCC[C@H](C)Oc2ccc(NC(=O)Nc3ccc4c(c3)OCO4)cc2C1=O 18.2%
Cc1ccc(S(=O)(=O)Nc2ccc3c(c2)CC(=O)N([C@H](C)CO)C[C@@H](C)[C@H](CN(C)Cc2ccc(C(F)(F)F)cc2)O3)cc1 8.6%
